BJeLR lethal – MLPCN primary cell-based screen for lethality selective to Ras in HRASV12 cells. inhibition, % (no concentration beside the values). 300,000 compounds, 0.17% hits. AID 1554, 2009. BJeLR (HRASV12) viability, CellTiter-Glo ATP luminescence, 48 h; in the data active = inhibition above about 50%; inconclusive = no clear call, values can overlap the other calls
PfHsp40 rescue – rescue of yeast from PfHsp40 toxicity, primary screen, S. cerevisiae, ATP luminescence | AID 504582, 2011 | S. cerevisiae expressing PfHsp40, growth rescue | growth rescue, % at 12.5 µM | 340,000 compounds, 0.68% hits; in the data active = growth rescue above about 28%, passing the limit was not always enough; inconclusive = no clear call, values can overlap the other calls;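 also: yeast W303a lacking pdr1 and pdr3 grown in galactose medium; growth measured after three days at 30 °C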
Sa ugtP lethal – growth inhibition of ugtP-null S. aureus, primary screen, RN4220 ugtP deletion, OD600 | 16 h | growth inhibition, % (concentration not given with the values) | 330,000 compounds, 0.54% hits | AID 1259309, 2017; in the data active = growth inhibition above about 68%;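 also: plate controls were untreated wells for no effect and antibiotic for full effect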
RN4220 kill – growth inhibition of S. aureus RN4220, primary screen, OD600. 330,000 compounds, 0.33% hits. inhibition, % (concentration not given with the values). 16 h. AID 1259311, 2017; in the data active = inhibition above about 85%;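 also: plate controls were untreated cells for no effect and reference antibiotic for full effect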
SARS 3CLpro inh – SARS-CoV 3CLpro protease inhibitors, primary screen, biochemical, quenched FRET; inhibition, % at 6 µM; recombinant SARS-CoV 3CLpro, quenched FRET peptide cleavage; Replicase polyprotein 1ab (Severe acute respiratory syndrome coronavirus), P0C6X7; 290,000 compounds, 0.14% hits; in the data active = inhibition above about 12%
Active calls of the source: *; ? = inconclusive; . = not tested or not shown. Sampled rows, rich in hits. Any-hit rate of the full collection: about 1.3%.

SMILES	BJeLR lethal	PfHsp40 rescue	Sa ugtP lethal	RN4220 kill	SARS 3CLpro inh
CCCCCCCCCCCCCCCC[N+](C)(C)C	-6	?	100*	100*	.
CCOC(=O)N1CCN(S(=O)(=O)c2ccc(C(=O)NNc3nc4c(C)cccc4s3)cc2)CC1	0	130*	4	1	3
Clc1ccc2[nH]c3c(c2c1)CCc1cn[nH]c1-3	-1	1	79	98*	1
Nc1nc(F)nc2c1ncn2[C@@H]1O[C@H](CO)[C@@H](O)[C@H]1O	97*	-3	.	.	.
COc1ccc(-c2ccc(SC)nn2)cc1	66*	0	2	4	-3
CCC1CCCCN1S(=O)(=O)c1ccc(C(=O)Nc2nnc(-c3ccccc3Cl)o2)cc1 (stereo unspecified)	17	0	98*	99*	-1
CCN=C1SC(CC(=O)NC(N)=O)C(=O)N1CC (stereo unspecified)	-24	0	0	3	-3
CCOC(=O)N1CCN(S(=O)(=O)c2ccc(C(=O)NNc3nc4c(C)cc(C)cc4s3)cc2)CC1	-3	.	-1	14	4
CC(=O)Nc1ccc(S(=O)(=O)NCCc2cc3c(C)ccc(C)c3[nH]c2=O)cc1	8	0	3	4	0
COc1ccc(C2C(C(=O)c3ccc(C)o3)=C(O)C(=O)N2CC2CCCO2)cc1OC (stereo unspecified)	-3	1	15	6	0
O=C(Nc1nnc(-c2ccc(Cl)cc2)o1)c1nc2ccccc2s1	6	-2	99*	100*	7
O=C(NC(=S)Nc1ccc(S(=O)(=O)N2CCCCC2)cc1)c1ccccc1	-2	1	86*	7	-4
Cc1cc(OCC(=O)OCC(=O)c2c(N)n(C)c(=O)n(C)c2=O)ccc1Cl	.	0	-1	4	.
CCN(Cc1ccccc1)C(=O)CSc1nc(C)cc(C)c1C#N	-6	129*	10	4	-1
Cc1ccc(C)c(/C=C/C(=O)c2ccccc(=O)c2O)c1	37	224*	-6	14	3
Cc1cc(C)cc(N(CC(=O)NCc2ccco2)C(=O)CCC(=O)Nc2nccs2)c1	0	1	4	5	1
CCOCCCN(CCC#N)C(=O)C1CCN(S(=O)(=O)c2ccc(-n3cnnn3)cc2)CC1	0	0	2	3	2
CC(=O)NC1=NN(C(C)=O)C(c2ccccc2)S1 (stereo unspecified)	-6	1	1	4	1
Cc1cccc2sc(NNC(=O)c3ccc(S(=O)(=O)N4CCc5ccccc5C4)cc3)nc12	16	410*	-37	-8	9
COc1ccccc1-c1ccc(SCc2ccc(F)cc2)nn1	-4	6	1	18	7
COc1ccccc1NC(=O)NNC(=O)c1cc2ccccc2cc1O	-17	8	-2	-2	1
Cc1[nH]nc(SCC(=O)N2CCCCC2)c1[N+](=O)[O-]	-9	1	-2	4	-3
CCOC(=O)c1ccc(NC(=O)CC2C(=O)OCCN2CC)cc1 (stereo unspecified)	-8	219*	5	8	2
N#C/C(=C(/O)COC(=O)Cc1c[nH]c2ccccc12)c1nc2ccccc2[nH]1	5	80*	.	.	0
O=C(/C=C/c1ccccc1Cl)c1ccccc(=O)c1O	26	64*	-11	20	0
SMILES	BJeLR lethal	PfHsp40 rescue	Sa ugtP lethal	RN4220 kill	SARS 3CLpro inh
COCCNc1nc(C)cc(-c2cc(C(=O)Nc3ccccc3)on2)n1	-4	0	.	.	.
CSc1nsc(SC)c1NC(=O)Nc1ccccc1C	-8	0	1	-1	3
O=C(O)c1ccc(/C=C/c2ccc3cccc(O)c3n2)cc1	9	0	-3	7	0
Fc1ccc(Nc2nnc(C(F)(F)F)s2)cc1Cl	18	149*	31	46	2
O=C(CSc1nc2ccccc2[nH]1)N/N=C/C=C/c1ccccc1[N+](=O)[O-]	-6	0	.	.	0
C[C@]12CCC3C(CCC4=CC(O)CC[C@@]43/C=N/O)C1(O)CCC2C1=CC(=O)OC1 (stereo partly specified)	69*	0	.	.	-2
O=C(Nc1nnc(-c2ccccc2)o1)c1cc(Cl)sc1Cl	6	2	.	.	1
c1ccc(-c2cc3ccccc3nc2N2CCCC2)cc1	-3	1	85*	0	-2
COc1cc2c(cc1OC)/C(=C/C(=O)c1ccccc1)NCC2	7	41*	0	2	-1
CC(C)(C)N1C(=O)[C@H]2[C@@H](c3ccc(Br)cc3)N3C(=O)N(c4ccccc4)C(=O)[C@@]3(Cc3ccccc3)[C@H]2C1=O	-9	1	.	.	.
O=C(O)c1ccc(/C=C/c2nc3ccccc3c(=O)n2-c2ccc(Br)cc2)cc1	-4	?	9	9	3
CC1(C)CC(=O)C(C(=O)Cc2ccccc2[N+](=O)[O-])C(=O)C1	14	29*	1	2	1
Cc1ncoc1C(=O)N1CCCC(C(=O)c2ccc(Oc3ccccc3)cc2)C1 (stereo unspecified)	0	1	-10	3	3
O=C(N/N=C/c1c(O)n(C2CCCCC2)c(=S)[nH]c1=O)c1ccccc1O	4	-1	92*	77	6
Cc1ccc(Nc2c(-c3ccccn3)nc3cc(C)ccn23)cc1	39	0	100*	100*	-1
Cc1[nH]n(-c2ccccc2)c(=O)c1C(=O)c1ccccc1	7	1	-1	20	2
O=C(OCC(=O)N1CCc2ccccc21)c1ccccn1	-1	-1	5	3	6
CCCCCN=Cc1c(C)[nH]n(-c2nc3ccccc3s2)c1=O	53*	1	1	6	3
COc1ccc(CC(=O)OCC(=O)N2CCc3ccccc32)cc1OC	.	2	1	0	.
CCc1c(C)sc(NC(=O)Cn2nc(C)c([N+](=O)[O-])c2C)c1C(N)=O	4	-1	4	2	1
Cc1ncoc1C(=O)N1CCCC(C(=O)c2ccc(-c3ccccc3)c(F)c2)C1 (stereo unspecified)	-4	183*	4	4	6
O=C(O)c1cc(Cl)ccc1NC(=O)C1CCCO1 (stereo unspecified)	-5	-1	9	4	4
CCCCCCCOC(=O)C1=C(C)Nc2ncnn2C1c1cccs1 (stereo unspecified)	6	2	-30	1	-3
O=C(NNC(=O)c1cc(Cl)ccc1O)c1cccc(S(=O)(=O)N2CCOCC2)c1	5	475*	0	11	.
COc1cccc(C2C(C(=O)c3cc4ccccc4o3)=C(O)C(=O)N2c2cc(C)on2)c1 (stereo unspecified)	5	2	61	31	3
Cn1nc(-c2ccccc2)c(C(=O)NC(C(=O)O)c2ccccc2)c1Cl (stereo unspecified)	-3	-1	6	4	-1
C[n+]1c(-c2ccccc2)c2cc(N)ccc2c2ccc(N)cc21	44	128*	98*	37	-7
c1ccc2c3c([nH]c2c1)-c1[nH]ncc1CC3	-8	8	-20	-3	-2
O=C(c1ccccc1F)N1CCN(S(=O)(=O)c2ccc3ccccc3c2)CC1	-10	30*	7	1	-1
